# In ChEMBL document CHEMBL3433997, “St. Jude Leishmania screening dataset” (2016):
# Experiments:
# Assay type in all cases: functional
# [1] = molecular target: Solute carrier family 2, facilitated glucose transporter member 1 (Homo sapiens) (UniProt P11166); assay: ST_JUDE_LEISH: Cytotoxicity at 2uM final concentration against transgenic Leishmania Mexicana promastigotes LmGLUT1 that are glucose transport deficient and complemented with the human glucose transporter GLUT1. Activity is measured by DNA content using SYBR green in vitro
# Chain of Solute carrier family 2, facilitated glucose transporter member 1 (Homo sapiens) (P11166 whole entry): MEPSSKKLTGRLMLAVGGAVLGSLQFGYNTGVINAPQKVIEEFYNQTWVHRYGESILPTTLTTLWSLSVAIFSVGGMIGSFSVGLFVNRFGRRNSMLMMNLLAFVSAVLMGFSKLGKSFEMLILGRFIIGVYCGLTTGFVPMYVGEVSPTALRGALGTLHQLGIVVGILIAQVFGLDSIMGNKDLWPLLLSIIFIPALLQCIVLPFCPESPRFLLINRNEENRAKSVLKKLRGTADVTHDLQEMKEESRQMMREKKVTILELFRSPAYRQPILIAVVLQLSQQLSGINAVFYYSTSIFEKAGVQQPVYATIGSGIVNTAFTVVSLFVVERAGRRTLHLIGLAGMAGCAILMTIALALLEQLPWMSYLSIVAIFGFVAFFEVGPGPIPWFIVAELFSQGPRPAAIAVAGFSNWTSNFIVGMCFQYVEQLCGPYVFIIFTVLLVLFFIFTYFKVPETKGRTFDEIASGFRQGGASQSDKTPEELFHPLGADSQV
# [2] = molecular target: Hexose transporter 1 (Plasmodium falciparum) (UniProt O97467); assay: ST_JUDE_LEISH: Cytotoxicity at 2uM final concentration against transgenic Leishmania Mexicana promastigotes LmPfHT that are glucose transport deficient and complemented with the Plasmodium falciparum hexose transporter. Activity is measured by DNA content using SYBR green in vitro
# [3] = molecular target: Glucose transporter (Leishmania mexicana) (UniProt O61059); assay: ST_JUDE_LEISH: Cytotoxicity at 2uM final concentration against transgenic Leishmania Mexicana promastigotes LmGT2 that are glucose transport deficient and complemented with the L. Mexicana glucose transporter 2. Activity is measured by DNA content using SYBR green in vitro
SMILES,inhibition [1] [%],inhibition [2] [%],inhibition [3] [%]
O=S(=O)(Nc1ccc(CCN2CCC(N3CCCCC3)CC2)cc1)c1ccc(Cl)cc1,1.32,2.6,2.94
Nc1ccn([C@@H]2O[C@H](COC(c3ccccc3)(c3ccccc3)c3ccccc3)[C@@H](O)[C@@H]2O)c(=O)n1,3.1,4.86,4.4
COc1ccc2c(=NN=Cc3cccc(C)n3)cc(-c3ccccc3)[nH]c2c1,4.3,2.19,4.08
O=c1[nH]c2ccc(Nc3nccc(NCCc4ccccc4)n3)cc2[nH]1,1.91,4.94,5.12
Cc1cccc2nc(-c3ccc(-c4ccc(NC(=O)CN5CCN(C)CC5)cc4)cc3)[nH]c12,2.26,1.8,4.7
O=C(C1CC1c1ccccc1)N(Cc1ccc(-c2ccc(CNCCc3ccccc3)cc2)cc1)C1CCNCC1 (stereo not given),10.3,8.35,9.97
CCOCc1cnc(C)nc1NCC(=O)c1c(C)[nH]c2cc(C)ccc12,-0.21,-0.79,-0.44
CC(C)CN1C(=O)c2ccc(C(=O)Nc3nccs3)cc2C1=O,1.07,1.52,3.65
COc1cc(C=NN=c2cc(C)[nH]c3ccccc23)cc(OC)c1OC,3.56,4.95,1.6
CC(=O)Nc1ccc(C(=O)Nc2cccc(-c3csc(-c4nc5ccccc5[nH]4)c3)c2)cn1,0.54,1.56,-0.51
Cn1c(N)c(C(=O)CSc2ncc(-c3ccc(F)cc3)n2Cc2ccccc2)c(=O)n(C)c1=O,2.53,1.62,3.15
O=C(NCCNc1noc(-c2sccc2Br)n1)c1ccc(Cl)cc1,-1.4,3.34,-0.91
COc1cc(CN2CCC(NC(=O)[C@H](Cc3ccccc3)NC(=O)Nc3ccc(Oc4ccccc4)cc3)C2)ccc1O (stereo not given in full),0.58,1.77,-3.37
CC(=O)Nc1ccc(C(=O)Nc2ccc(-c3cccc(-c4nc5cc(F)ccc5[nH]4)c3)cc2)cn1,0.13,1.66,-4.38
Cc1cc(NC2CCN(CC3CCCCC3)CC2)nc(Nc2ccccc2Cl)n1,2.86,6.27,0.85
Cc1c(CNCCCNc2cc(=O)c3ccccc3[nH]2)sc(-c2ccco2)c1Br,14.4,13.6,13.9
COc1cccc(C2CCCN(CCCCNC(=O)c3ccc(NC(=O)c4ccc(Cl)cc4)cc3)C2)c1 (stereo not given),2.97,4.25,3.02
COc1ccc2cc(C(=O)NC3CCC(CCN4CCc5cc(C#N)ccc5C4)CC3)[nH]c2c1 (stereo not given),3.48,0.58,3.6
CCOCCCn1c(=N)c(C(=O)NC(C)c2ccccc2)cc2c(=O)n3cccc(C)c3nc21 (stereo not given),7.84,6.01,3.81
COc1ccc2nc3cc(Cl)ccc3c(NCCCN3CCNCC3)c2c1,3.27,3.25,2.39
FC(F)(F)c1ccc2[nH]c(-c3ccc(-c4cccc(CNCC5CCCO5)c4)s3)nc2c1 (stereo not given),0.73,2.27,2.21
COc1cc2nc(N3CCC(C(N)=O)CC3)nc(NCc3ccccc3)c2cc1OC,3.29,1.29,0.48
Cc1ccc(NC(C)C(=O)Nc2ccc(C#N)cc2)cc1S(=O)(=O)N1CCCCC1 (stereo not given),58.5,71.8,58.8
CSc1ccc2nccc(Nc3ccc(Oc4ccccc4)cc3)c2c1,5.73,6.24,1.56

SMILES,inhibition [1] [%],inhibition [2] [%],inhibition [3] [%]
Oc1ccc2[nH]cc(C3CCN(CCCCCCCCCN4CCC(c5c[nH]c6ccc(O)cc56)CC4)CC3)c2c1,-1.57,-1.31,-1.9
O=C(NCCc1cccc(Cl)c1Cl)c1cnc(N2CCN(c3ccncc3)CC2)c(Cl)c1,77.2,81.6,83.9
CC(=O)c1ccc(-c2cccc3c(CC(=O)Nc4ccc5nccc(N6CCN(C)CC6)c5c4)cccc23)cc1,0.38,1.03,-1.81
Cc1cc(-c2cccc(CNC3CCN(C)CC3)c2)ccc1S(=O)(=O)NCc1ccccc1,4.02,3.65,4.62
CC(=O)Nc1ccc(Nc2ncc([N+](=O)[O-])c(Nc3ccccc3C(N)=O)n2)cc1,3.27,1.61,1.93
Cc1cc(NCCc2ccc(O)cc2)nc(NCC(c2ccccc2)c2ccccc2)n1,12.9,8.92,5.19
CC[C@H]1CN2CCc3c([nH]c4ccccc34)[C@@H]2C[C@@H]1CC1c2cc(OC)c(OC)cc2CCN1C (stereo not given in full),9.81,10,9.79
O=S(=O)(NC1CCN(c2ccnc3cc(Cl)ccc23)C1)c1ccc(F)cc1 (stereo not given),0.47,1.68,1.83
Cc1[nH]c(C)c(-c2ccc(OCc3ccc(OC(F)(F)F)cc3)nc2)c(=O)c1Cl,13.3,15.2,11.2
Cc1cccc2nc(-c3ccc(-c4cccc(NC(=O)C(C)CN(C)C)c4)s3)[nH]c12 (stereo not given),-0.15,1.85,0.27
O=S(=O)(c1ccc2ccccc2c1)N1CCCN(Cc2ccc(OCCCN3CCCCC3)cc2)CC1,63,71.4,45.5
CC(=NO)C1=C(O)C(c2ccccc2)N(c2ccccc2)C1=O (stereo not given),1.86,2.06,1.72
CCN(CCO)CCCC(C)Nc1ccnc2cc(Cl)ccc12 (stereo not given),7,7.44,6.05
COc1ccc2cc(C=NNc3nc4ccccc4[nH]3)c(Cl)nc2c1,-0.3,0.04,1.79
N=c1c(C(=O)NCc2ccccc2)cc2c(=O)n3ccccc3nc2n1CCc1ccccc1,3.5,4.07,2.34
NC1CCN(CCNCc2cccc(-c3ccc(-c4nc5cc(F)ccc5[nH]4)cc3)c2)C1 (stereo not given),7.06,11.1,6.13
Cc1ccc2ncc(Cl)c(CCN3CCC(NCc4ccc5c(n4)NC(=O)CS5)CC3)c2n1,3.75,4.54,2.85
O=C(Cn1c(CCc2cccc(F)c2F)nc(=O)c2cccnc21)N(Cc1ccc(-c2ccc(C(F)(F)F)cc2)cc1)C1CCN(C2CCOCC2)CC1,2.69,1.35,1.43
CC1(C)NC(N)=NC(=N)N1OCC1CCCCC1,-0.1,1.24,0.75
Clc1ccc(CNc2ccnc(NCc3ccc4c(c3)OCCCO4)n2)c(Cl)c1,4.44,5.76,3.69
Cc1cc(O)c(-c2cc(C(=O)Nc3cccnc3)[nH]n2)cc1C,7.05,4.46,4.37
Cc1c(Cn2nc(Cl)c(N3CCNCC3)cc2=O)cccc1NC(=O)Nc1ccc(-c2ccccc2)cc1,-2.62,-2.29,-0.03
CCn1ccc2c(N3CCCS3(=O)=O)cc(C(=O)N[C@@H](Cc3ccccc3)[C@H](O)CNC(C)(C)CCCC(C)C)cc21,7.39,7.48,2.41
Cc1ccc(-c2nnc(-c3ccc(C(=O)NC4CCN(Cc5ccc(C#N)cc5)CC4)cc3)o2)cc1Br,8.8,5.73,4.37

SMILES,inhibition [1] [%],inhibition [2] [%],inhibition [3] [%]
CCN(CC)CCN(Cc1ccc(-c2ccc(Cl)cc2)cc1)C(=O)Cn1c(CCc2cccc(F)c2F)nc(=O)c2ccccc21,-2.54,-2.71,-1.69
C[C@H](Cc1ccc(OCCCCCCOc2ccc(C[C@@H](C)N[C@H](C)c3ccccc3)cc2)cc1)NC[C@H](O)c1cccc(Cl)c1,106,94,82.4
CCC(=O)NC(c1ccco1)c1cc(Cl)c2cccnc2c1O (stereo not given),12.9,12.3,10.7
FC(F)(F)c1ccc2c(NN=Cc3cccc(Cl)c3)ccnc2c1,5.93,5.5,3.57
Cc1nc(N)nc(N)c1OCc1cccc2c1ccc1ccccc12,3.53,6.28,2.84
Nc1ncc(-c2ccc3[nH]ccc3c2)c2ccc(-c3ccncc3)cc12,10,10.2,9.5
CCN1C(=O)C(CC(=O)Nc2cccc(Cl)c2)N(Cc2ccc(OC)c(OC)c2)C1=S (stereo not given),0.59,4.35,0.57
COc1ccc2nccc([C@@H](O)CN3CCC(c4cc(-c5ccc(Cl)cc5)[nH]n4)CC3)c2n1,64.9,78.2,81.2
Cn1cnc(CCNC(=O)c2cccc(-c3ccc(-c4nc5cc(F)ccc5[nH]4)cc3)c2)c1,1.27,1.88,0.3
O=C(COc1ccc(F)cc1)NC1CCN(c2ccnc3cc(Cl)ccc23)C1 (stereo not given),7.22,6.11,6.88
CC1=C(C(=O)Nc2ccccc2)C(c2ccc([N+](=O)[O-])cc2)n2ncc(C(=O)Nc3ccccc3)c2N1 (stereo not given),14.2,6.94,5.18
Fc1cccc(COc2ccc(Nc3ncnc4sc(C#C[C@H]5CC[C@H](CNCC(F)(F)F)N5)cc34)cc2Cl)c1,1.63,1.52,1.3
COc1cc(CNCCCCCCNCc2cc(OC)cc3ccccc23)c2ccccc2c1,10.8,11.7,10.4
COc1ccc(OC)c(CC2c3ccc(Br)c(O)c3CCN2C)c1 (stereo not given),1.36,1.41,2.33
O=C(Nc1ccc(Cl)cc1)c1cccc(S(=O)(=O)NC2CCN(CC3CCCCC3)CC2)c1,0.8,1.68,3.31
COc1ccc(C(=O)N[C@@H](CC(C)C)C(=O)N[C@H](/C=N/NC(=O)c2ccccc2)CCc2ccccc2)cc1OCCN1CCOCC1,-0.43,3.34,6.8
Cc1nc(-c2ccc(-c3ccc(C(=O)Nc4ccc(I)c(OCC5CCCN5C)c4)cc3)c(C)c2)no1 (stereo not given),9.63,7.75,5.6
COc1cccc(CNC(=O)c2cnc(N3CCN(c4ccncc4)CC3)c(Cl)c2)c1,18,23.8,10.9
COc1ccc(Cl)cc1-c1nc(C(=O)NCCN2CCCCC2)c(C)s1,1.59,2.9,5.49
CC(C)(C)C(=O)Nc1c(-c2cc(=O)oc3cc4c(cc23)CCC4)oc2ccccc12,4.02,4.1,5.42
O=C(Cc1ccccc1)NC(CCN1CCC(NC(=O)c2ccc(Cl)cc2)CC1)c1ccc(Cl)c(Cl)c1 (stereo not given),2.22,0.27,1.02
Cc1noc(C)c1-c1cccc(CNCc2ccc(-c3cccc(-c4nc5cccc(C)c5[nH]4)c3)cc2)c1,0.9,-2.28,-4.14
